Assay outcomes from PubChem BioAssay.
HT1080 IDH1KD tx – qHTS for induction of synthetic lethality in tumor cells producing 2HG: qHTS for the HT-1080-IDH1KD cell line; HT-1080 IDH1 knockdown viability, ATP luminescence, 48 h; Potency, µM (titrated, usually from 46.1 µM), usual class: cytotoxic; 360,000 tested, 2% active
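IDH1KD HT-1080 cells, 750/well, RPMI + 5% FBS; compound pinned after 2 h settling; 48 h, 37 °C; CellTiter-Glo luminescence; % activity normalised to DMSO and no-cell wells; curves fitted, classed by r2 and efficacy.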
TGFb inhibitor – qHTS for Inhibitors of TGF-b; Potency, µM (top dose mostly 46.1 µM), actives largely listed as inhibitors; 410,000 tested, 1.2% active; HepG2 CAGA-GFP TGF-b/SMAD3 reporter, GFP fluorescence, 18 h; TGF-beta stimulated, 500 pg/mL final; also: nearly all actives have a fitted effect of over 65% in size
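TGF-beta reporter screen: HEPG2 CAGA-GFP, 1% FBS, 500 pg/mL TGF-beta final, 18 h; per-cell GFP summed per well; curves fitted and categorized by class.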
HT1080-NT tox – qHTS for induction of synthetic lethality in tumor cells producing 2HG: qHTS for the HT-1080-NT fibrosarcoma cell line; HT-1080-NT fibrosarcoma viability, CellTiter-Glo ATP luminescence, 48 h; Potency, µM (doses to about 46.1 µM), hits mostly cytotoxic; 360,000 tested, 1.6% active; AID 686970, 2013;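 also: NT is the 2HG producing partner of a matched IDH1 knockdown line; nearly all actives have a fitted effect of over 55% in size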
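HT-1080-NT fibrosarcoma cells (2HG-overproducing), 750 cells/well in RPMI with 5% FBS, dosed after 2 h and incubated 48 h at 37C. CellTiter-Glo luminescence normalized to DMSO and no-cell wells; concentration-response curves fitted and classed.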
Giardia killer – Small Molecules that selectively kill Giardia lamblia: qHTS; Giardia lamblia trophozoite viability; 340,000 tested, 0.15% active; activity change, % at 7.66 µM, hits read low; AID 540267, 2011; in the data active = activity change below about -80%; inconclusive = between about -30% and that limit;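 also: parasites exposed to compound for two days anaerobically before the ATP read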
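Each well holds 100 Giardia trophozoites and compound. After two days (48 hrs) at 37 deg C in anaerobic conditions, ATP is quantified by luminescence.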
IL-1B inflam inh – qHTS for Inhibitors of Inflammasome Signaling: IL-1-beta AlphaLISA Primary Screen | THP-1 LPS/ATP IL-1B secretion, AlphaLISA, 16 h; stronger effect = lower value | 360,000 tested, 4.7% active | activity change, % at 57.5 µM | AID 743279, 2014; in the data active = activity change below about -50%; inconclusive = mostly about -30% to -49%
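THP-1 cells pretreated 1 hr with compounds (up to 57.5 uM final), then stimulated with LPS (250 ng/mL final) plus ATP (1.25 mM final); secreted IL-1B measured by AlphaLISA after 16 hr, decreased signal indicating inhibition.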
HepG2 viability – qHTS for Inhibitors of TGF-b: Cytotox Counterscreen; HepG2 CAGA-GFP viability, ATP luminescence, 18 h; Potency, µM (top dose mostly 46.1 µM), usual class: cytotoxic; 410,000 tested, 0.76% active
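HepG2 CAGA-GFP cells (1000/well, DMEM with 1% FBS) received compound, then TGF-beta at 500 pg/mL final, and were incubated 18 hours at 37 degrees C. Viability was read by CellTiter-Glo luminescence. Media-only wells were set as complete cell-killing and DMSO as no toxicity.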
Large screens that a line does not name were inactive. In the library only some 6.5% were active in any assay of this set; here they are far more common. Unless noted, calls follow the shape of the dose curve; as a rule, active = well fitted curve in the direction sought with a large enough effect; inconclusive = small, poorly fitted or top-dose-only effect, or another doubt; inactive = no such curve, though single readings can be large; an effect the other way counts as inactive or inconclusive.

OC[C@H](O)[C@H](O)[C@@H](O)[C@@H](O)[C@@H]1SC(c2ccccc2)=NN1c1ccccc1	IL-1B inflam inh -62
COC(=O)COc1cccc(NC(=O)c2cccs2)c1	IL-1B inflam inh -53
Clc1ccc2nc(-c3ccc(Cl)nc3)[nH]c2c1	IL-1B inflam inh -68
Cc1csc(SCC(=O)NC2CCS(=O)(=O)C2)n1 (stereo not given)	none
Oc1ccc2cc(Br)ccc2c1CN1CCCC1	TGFb inhibitor inconclusive, IL-1B inflam inh -57.5
NC(=O)COc1cc2oc(=O)c3c(c2cc1Cl)CCCC3	none
O=C(CN1C(=O)C2C3C=CC(C3)C2C1=O)OCC(=O)c1ccc(Cl)c([N+](=O)[O-])c1 (stereo not given)	IL-1B inflam inh -78
CCN(CC)CCN(C(=O)CCS(=O)(=O)c1ccccc1)c1nc2cc(OC)c(OC)cc2s1	TGFb inhibitor inconclusive
Oc1c(CN2CCCCC2)ccc2cccnc12	HT1080 IDH1KD tx 3.26µM, TGFb inhibitor inconclusive, HT1080-NT tox 2.06µM, IL-1B inflam inh -97.9
CN(CC1CCCN(CCc2cccc(C(F)(F)F)c2)C1)C(=O)c1ccco1 (stereo not given)	none
Cc1cc(OCCN2CC(C)OC(C)C2)ccc1[N+](=O)[O-] (stereo not given)	none
Cc1cc(C(=O)Cn2ncc(Cl)c(Cl)c2=O)c(C)n1CC(F)(F)F	HT1080 IDH1KD tx 5.8µM, TGFb inhibitor inconclusive, HT1080-NT tox 8.2µM, IL-1B inflam inh -99
COc1ccc(Cl)cc1NC(=O)C(C)N1CCN(C/C=C/c2ccccc2)CC1 (stereo not given)	HT1080 IDH1KD tx inconclusive, TGFb inhibitor inconclusive, HT1080-NT tox inconclusive, IL-1B inflam inh -59
COc1ccc(CCNc2c(C)c(C)nc3ncnn23)cc1	HT1080 IDH1KD tx 7.1µM, HT1080-NT tox 10µM
C/C(=N\Nc1ccc(Cl)c(Cl)c1)c1ccc(-n2ccnc2)cc1	TGFb inhibitor inconclusive, IL-1B inflam inh -65.1
O=C(c1ccccc1)c1ccc(-n2ccnc2)c([N+](=O)[O-])c1	none
CCN(CC)c1ccc(NC(=O)c2ccc3c(c2)c(C)c(C)n3C)cc1	HT1080 IDH1KD tx inconclusive, HT1080-NT tox 18.4µM
c1ccc(-c2nnc(-c3ccccc3)o2)cc1	none
O=C(Nc1ccc(Nc2ccccc2)cc1)c1ccc(F)cc1	none
Cc1cnc(C)c(Nc2nc(C(N)Cc3ccc(Cl)cc3)cs2)n1 (stereo not given)	HT1080 IDH1KD tx 23µM, TGFb inhibitor 18µM, HT1080-NT tox 18µM (no result: Giardia killer)
CCOc1ccccc1CN1CCC(CO)(CCOc2ccccc2)CC1	IL-1B inflam inh -73
CCOC(=O)C1(CCOc2ccccc2)CCN(Cc2ccc(OC)c(COC)c2)CC1	HT1080 IDH1KD tx 13µM, TGFb inhibitor inconclusive, HT1080-NT tox inconclusive, IL-1B inflam inh -52
Cc1ccc(NC(=O)Nc2cnccn2)cc1	none
CC(=O)Nc1ccc2nc(C3CC3)n(Cc3ccc(Cl)cc3)c(=O)c2c1	none
CC1(Oc2cccnc2Cl)CCN(Cc2ccc(OC(F)(F)F)cc2)C1 (stereo not given)	IL-1B inflam inh -56 (no result: Giardia killer)
CCOc1ccc(C(=O)CCC(=O)N2CCN(c3ccccc3O)CC2)cc1	HepG2 viability 2.5µM
CCOc1ccc(-c2cn(-c3ccccc3OC)c(=S)[nH]2)cc1	HT1080 IDH1KD tx 26µM, HT1080-NT tox inconclusive
Nc1ccc(Cc2ccc([N+](=O)[O-])cc2)cc1	IL-1B inflam inh -50
COc1ccc(/C=N/NC(=O)C2C(=O)NCC2c2ccccc2)c(OC)c1 (stereo not given)	none
C/C(=N\Nc1nc(C)c(C)s1)c1ccc([N+](=O)[O-])cc1	HT1080 IDH1KD tx 16µM, HT1080-NT tox 21µM, IL-1B inflam inh -88
Nc1ccc(C(=O)OC2CCOC2=O)cc1[N+](=O)[O-] (stereo not given)	none
O=C(NCc1ccco1)c1sc2cc(F)ccc2c1Cl	none
O=C(COC(=O)c1ccc([N+](=O)[O-])o1)NCc1ccccc1	TGFb inhibitor inconclusive
Cc1cc(N2CCOCC2)nc(SCC(=O)c2ccc(Cl)cc2)n1	none
CCOc1ccc2[nH]c3c(NCCC(C)C)ncnc3c2c1	HT1080 IDH1KD tx inconclusive, TGFb inhibitor inconclusive, HT1080-NT tox inconclusive, IL-1B inflam inh -68
CC(C)c1cc(C(=O)NCCc2cccs2)c(N)s1	none (no result: TGFb inhibitor, Giardia killer, HepG2 viability)
CC1=NN(c2cccc(C(=O)O)c2)C(=O)/C1=C\C=C/c1ccccc1	HT1080 IDH1KD tx inconclusive, TGFb inhibitor inconclusive, HT1080-NT tox inconclusive, IL-1B inflam inh -102.6
COc1ccc(C)cc1NC(=O)CCN1CCN(C/C=C/c2ccccc2)CC1	TGFb inhibitor inconclusive
Cc1ccc(S(=O)(=O)NCC2(c3ccccc3)CCN(C)CC2)cc1	IL-1B inflam inh -66
COC(=O)C1=NN(c2ccccc2)C2(S1)SC(C(C)=O)=C(C)N2c1ccccc1 (stereo not given)	none
COc1ccc(CNC(=S)Nc2ccc3nc(N4CCN(C)CC4)cc(C)c3c2)cc1	HT1080 IDH1KD tx inconclusive, TGFb inhibitor inconclusive, HT1080-NT tox 16µM, IL-1B inflam inh -101
CCC(Oc1ccccc1)C(=O)Nc1ncc([N+](=O)[O-])s1 (stereo not given)	Giardia killer -88
Cn1c(N)c(C(C[N+](=O)[O-])c2c(F)cccc2Cl)c(=O)n(C)c1=O (stereo not given)	HT1080 IDH1KD tx inconclusive, HT1080-NT tox inconclusive
CS(=O)(=O)Nc1ccc(C(=O)Nc2ccccc2Sc2ccccc2)cc1	none
O=Cc1ccc(/C=C2/C=Cc3ccccc32)cc1	none (no result: HT1080 IDH1KD tx, HT1080-NT tox, Giardia killer, IL-1B inflam inh)
CC(C)N(C(=S)NCc1ccccc1)C(C)C	none
C=C(C)COc1ccc(-c2n[nH]c(C)c2Oc2ccccc2OC)c(O)c1	HT1080 IDH1KD tx inconclusive, TGFb inhibitor inconclusive, HT1080-NT tox inconclusive
Cc1c(C(=O)OC2CCCC2)[nH]c2c1C(=O)CC(c1ccco1)C2 (stereo not given)	HT1080 IDH1KD tx 1.3µM, TGFb inhibitor inconclusive, HT1080-NT tox 0.52µM
CCN(CC)CCNC(=O)c1ccc2c(=O)n(C3CCCC3)c(=S)[nH]c2c1	HT1080 IDH1KD tx 20µM, HT1080-NT tox inconclusive
